BAZ2B block = BAZ2B (human) inhibition. AlphaScreen BAZ2B-H3K14Ac peptide displacement. Q9UIF8. 360,000 compounds, 4.4% hits. Potency, µM (top dose mostly 114 µM), most hits filed as inhibitors; also: nearly all actives have a fitted effect of over 60% in size
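BAZ2B (50 nM) with biotin-H3(5-23)K14Ac peptide (50 nM) in PBS pH 7.4, 0.01% Tween-20, preformed 30 min, then compound 30 min at room temperature; top concentration 110uM. AlphaScreen streptavidin donor/nickel chelate acceptor beads (10 ug/mL final), 20 min dark, signal read.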
PLK1 PBD inh = PLK1 (human) polo-box domain binding inhibition; AID 720504; 360,000 compounds, 2.8% hits; Plk1 PBD binding of FITC phosphopeptide, fluorescence polarization; P53350; Potency, µM, most hits filed as inhibitors; also: series mostly up to about 57 µM; nearly all actives have a fitted effect of over 65% in size
VDR inh = vitamin D3 receptor (human) inhibition; P11473; VDR-SRC2-3 peptide fluorescence polarization, 2 h; Potency, µM, actives largely listed as inhibitors; 400,000 compounds, 0.93% hits; AID 504847
Target sequence (P11473 whole entry, looked up): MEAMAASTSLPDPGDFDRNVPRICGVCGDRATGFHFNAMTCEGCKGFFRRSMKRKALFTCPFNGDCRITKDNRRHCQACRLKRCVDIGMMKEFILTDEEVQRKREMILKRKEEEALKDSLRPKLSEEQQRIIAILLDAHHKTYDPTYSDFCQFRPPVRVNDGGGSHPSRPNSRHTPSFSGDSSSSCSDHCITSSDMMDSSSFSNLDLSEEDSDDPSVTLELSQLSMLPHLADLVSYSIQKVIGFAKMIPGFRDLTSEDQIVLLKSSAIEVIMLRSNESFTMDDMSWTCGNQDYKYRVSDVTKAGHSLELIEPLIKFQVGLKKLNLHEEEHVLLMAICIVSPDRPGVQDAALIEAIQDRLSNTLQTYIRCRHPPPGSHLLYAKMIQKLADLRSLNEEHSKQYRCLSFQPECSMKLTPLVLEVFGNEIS
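The screen uses fluorescence polarization to detect compounds that interfere with recruitment of the SRC2-3 coactivator peptide to VDR; plates are read after 2 h at room temperature.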
G9a block = G9a (human) methyltransferase inhibition; Potency, µM (series often up to 102 µM), hits mostly inhibitors; G9a H3K9 monomethylation, AlphaScreen, 2 h; Q96KQ7; 350,000 compounds, 8.8% hits; also: nearly all actives have a fitted effect of over 75% in size
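Using a bead-based AlphaScreen, monomethylated H3K9 product from 2 h room-temperature reactions (G9a 20 nM, peptide 500 nM, SAM 20 uM) was detected with 0.5 ug/mL rabbit anti-H3K9me1 antibody.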
JMJD2A Tudor = inhibitors of human JMJD2A Tudor domain | O75164 | AlphaScreen JMJD2A-Tudor / H3K4me3 peptide binding | Potency, µM (top dose mostly 114 µM), usual class: inhibitors | 390,000 compounds, 4.4% hits; also: nearly all actives have a fitted effect of over 50% in size
HP1b binding inh = HP1-beta chromodomain-methylated histone interaction inhibition. AID 540317. AlphaScreen HP1-beta / biotin-H3K9me3 peptide binding. 390,000 compounds, 0.56% hits. Potency, µM (series often up to 114 µM), usual class: inhibitors; also: nearly all actives have a fitted effect of over 70% in size
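Compound inhibition of the preformed complex between 50 nM HP1-beta and 50 nM biotinylated H3K9me3 peptide was read by AlphaScreen. Buffer was PBS pH 7.4 with 0.01% Tween-20. Incubations ran 30 min at room temperature, with 10 ug/mL donor/acceptor beads.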
Each line names hits and unclear results; the compound was inactive in the other large screens. An excerpt weighted towards active compounds, which were near 11% of everything screened. Calls follow the shape of the dose curve; as a rule, active = well fitted curve in the direction sought with a large enough effect; inconclusive = small, poorly fitted or top-dose-only effect, or another doubt; inactive = no such curve, though single readings can be large; an effect the other way counts as inactive or inconclusive.

N#Cc1c(NC(=O)CSc2nc3c(c(C(F)(F)F)n2)CCc2ccccc2-3)sc2c1CCCC2	PLK1 PBD inh inconclusive, G9a block 11µM
CCCCn1c(Cc2ccccc2)nnc1SCC(=O)N1CCOCC1	G9a block inconclusive
CCN(CC)C(=O)CSc1nc2ncc(Br)cc2[nH]1	none
Cc1ccc(CN(Cc2ccco2)C(=S)NCC(=O)NC2CC2)cc1	G9a block 17.8µM
CCc1ccc(C2CC3C(CN2S(=O)(=O)c2ccc(C)cc2)C(=O)CC(c2ccc(CC)cc2)N3S(=O)(=O)c2ccc(C)cc2)cc1 (stereo unspecified)	none (no result: BAZ2B block, VDR inh, G9a block, JMJD2A Tudor, HP1b binding inh)
Cc1cc(C(c2nnnn2Cc2ccccc2)N2CCOCC2)c(C)n1-c1ccc2c(c1)OCO2 (stereo unspecified)	BAZ2B block inconclusive, G9a block 39.8µM, JMJD2A Tudor inconclusive, HP1b binding inh inconclusive
COc1ccc(N2C(=O)[C@@H]3C(c4cccnc4)=NO[C@@H]3C2=O)cc1	none (no result: G9a block)
S=c1[nH]nc(-c2ccc(Cl)cc2)n1Cc1ccccc1	G9a block 1.4µM, JMJD2A Tudor inconclusive
CCOC(=O)c1c(C)c(-c2ccccc2)n(CC(=O)NCCc2cccc(C)c2)c1C	none (no result: PLK1 PBD inh)
O=C(NCc1ccco1)C1CCCN(S(=O)(=O)c2ccc(-n3cnnn3)cc2)C1 (stereo unspecified)	BAZ2B block inconclusive, G9a block 56.2µM
CN(C)c1ccc(/C=N/NC(=O)C(=O)N2CCCCCC2)cc1	G9a block inconclusive
Clc1ccccc1-c1nccc(NCc2ccccc2)n1	VDR inh inconclusive (no result: BAZ2B block, PLK1 PBD inh, JMJD2A Tudor, HP1b binding inh)
Cc1[nH]c2ccccc2c1NC(=O)CN1CCN(Cc2ccc3c(c2)OCO3)CC1	G9a block 56µM (no result: PLK1 PBD inh, VDR inh, JMJD2A Tudor, HP1b binding inh)
Fc1cccc(/C=C2\CCCC3=C2NC(=S)NC3c2cccc(F)c2)c1 (stereo unspecified)	BAZ2B block inconclusive, PLK1 PBD inh inconclusive, VDR inh 79µM, JMJD2A Tudor inconclusive (no result: G9a block)
COC(=O)c1ccc(C(=O)OC)c(N)c1	none (no result: PLK1 PBD inh, VDR inh, JMJD2A Tudor, HP1b binding inh)
COc1ccc(CN(C)CC(O)COC(c2ccc(OC)cc2)c2ccc(OC)cc2)cc1 (stereo unspecified)	none
CCOC(=O)COc1ccccc1C1C(C(=O)OC)=C(C)NC2=C1C(=O)c1ccccc12 (stereo unspecified)	BAZ2B block 39.8µM, G9a block 12.6µM, JMJD2A Tudor 39.8µM, HP1b binding inh inconclusive (no result: PLK1 PBD inh)
CC1CCC(C(C)C)C(P(=O)(c2ccccc2)c2ccccc2)C1 (stereo unspecified)	none (no result: BAZ2B block, PLK1 PBD inh, G9a block, JMJD2A Tudor, HP1b binding inh)
CCOC(=O)c1cc(S(=O)(=O)N2CCN(c3ccccc3)CC2)[nH]n1	G9a block inconclusive (no result: PLK1 PBD inh)
Cc1c(NC(=S)N/N=C/c2ccc([N+](=O)[O-])cc2O)c(=O)n(-c2ccccc2)n1C	BAZ2B block 14µM, JMJD2A Tudor 45µM
CNC(=S)N(CCc1ccc(OC)c(OC)c1)Cc1cc2c(C)cc(C)cc2[nH]c1=O	BAZ2B block inconclusive, G9a block inconclusive
COc1ccc(C2c3c(nc(C)[nH]c3=O)Oc3ccc4ccccc4c32)cc1OC (stereo unspecified)	none (no result: BAZ2B block, PLK1 PBD inh, VDR inh, G9a block, HP1b binding inh)
O=C(NCC(c1ccco1)N1CCc2ccccc21)c1ccccc1 (stereo unspecified)	BAZ2B block inconclusive, G9a block 50µM, JMJD2A Tudor inconclusive
Cc1ccc(NNC(=O)c2cc(C)on2)c(C)c1	G9a block 11µM
CC(C)(O)C#Cc1cccc(-c2nc(C(=O)NCCCN3CCOCC3)cc3c2[C@H](CCO)N(S(=O)C(C)(C)C)C3)c1 (stereo partly specified)	none (no result: BAZ2B block, VDR inh, G9a block, JMJD2A Tudor, HP1b binding inh)
O=C(NCCc1ccc(Cl)cc1)c1ccc(CS(=O)(=O)c2ccc(Cl)cc2)o1	none (no result: PLK1 PBD inh)
CCOC(=O)c1cnc2c(OC)cccc2c1N1CCN(c2ccc(OC)cc2)CC1	BAZ2B block 11µM, PLK1 PBD inh 24µM, G9a block inconclusive, HP1b binding inh inconclusive
COc1cc(NS(=O)(=O)c2ccc(Nc3nc(-c4cccc([N+](=O)[O-])c4)cs3)cc2)nc(OC)n1	BAZ2B block 45µM, PLK1 PBD inh inconclusive, G9a block 50µM, JMJD2A Tudor inconclusive, HP1b binding inh inconclusive
COc1ccc(CNc2ccnc(-c3ccc(N(C)C)cc3)n2)c(OC)c1	none (no result: BAZ2B block, PLK1 PBD inh, JMJD2A Tudor, HP1b binding inh)
Cc1sc(-c2ccccn2)nc1OC(=O)c1ccc(F)cc1F	BAZ2B block 79.4µM, G9a block 10µM
CCN(C(=O)COC(=O)c1nc(Cl)ccc1Cl)C1CCS(=O)(=O)C1 (stereo unspecified)	G9a block 1.4µM
CCCS(=O)(=O)c1nc(S(=O)(=O)c2ccc(C)cc2)c(NCc2ccccn2)s1	G9a block 35µM
